MmCpn inh = blocks the Methanococcus maripaludis chaperonin Mm-Cpn; purified Mm-Cpn ATPase, ADP Transcreener TR-FRET; Potency, µM (series often up to 76.9 µM), inactives show at the highest dose activity, negative = inhibition, actives largely listed as inhibitors; 330,000 tested, 0.031% active; note: potency is the fitted concentration of half-maximal effect; nearly all actives have a fitted effect of over 80% in size
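Quantitative HTS used 25 nM Mm-CPN and 10 uM ATP in magnesium/KCl Tris buffer, pH 7.4, with 1 mM DTT. Hydrolysis ran 30 min at 37°C; ADP was read by HTRF.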
G9a inh = G9a (human) methyltransferase inhibition | Q96KQ7 | G9a H3K9 monomethylation, AlphaScreen, 2 h | Potency, µM (top dose mostly 102 µM), without a hit: at the top dose activity, negative = inhibition, actives largely listed as inhibitors | 350,000 tested, 8.8% active | AID 504332; note: potency is the fitted concentration of half-maximal effect; nearly all actives have a fitted effect of over 75% in size
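Compounds were preincubated with 20 nM G9a for 15 min, after which biotinylated H3K9 peptide (500 nM) and SAM (20 uM) started a 2 h room-temperature reaction. Monomethylated product was quantified by antibody-based AlphaScreen chemiluminescence.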
PLK1 PBD inh = blocks phosphopeptide binding to human PLK1 polo-box domain | Potency, µM, for inactives: max response, negative = inhibition, most hits filed as inhibitors | P53350 | AID 720504 | 360,000 tested, 2.8% active | Plk1 PBD binding of FITC phosphopeptide, fluorescence polarization; note: potency is the fitted concentration of half-maximal effect; series mostly up to about 57 µM; nearly all actives have a fitted effect of over 65% in size
VDR inhibitor = inhibitors of human vitamin D receptor; VDR-SRC2-3 peptide fluorescence polarization, 2 h; Potency, µM, without a hit: max response, negative = inhibition, actives largely listed as inhibitors; 400,000 tested, 0.93% active; AID 504847; note: potency is the fitted concentration of half-maximal effect
Target sequence (P11473 whole entry, looked up): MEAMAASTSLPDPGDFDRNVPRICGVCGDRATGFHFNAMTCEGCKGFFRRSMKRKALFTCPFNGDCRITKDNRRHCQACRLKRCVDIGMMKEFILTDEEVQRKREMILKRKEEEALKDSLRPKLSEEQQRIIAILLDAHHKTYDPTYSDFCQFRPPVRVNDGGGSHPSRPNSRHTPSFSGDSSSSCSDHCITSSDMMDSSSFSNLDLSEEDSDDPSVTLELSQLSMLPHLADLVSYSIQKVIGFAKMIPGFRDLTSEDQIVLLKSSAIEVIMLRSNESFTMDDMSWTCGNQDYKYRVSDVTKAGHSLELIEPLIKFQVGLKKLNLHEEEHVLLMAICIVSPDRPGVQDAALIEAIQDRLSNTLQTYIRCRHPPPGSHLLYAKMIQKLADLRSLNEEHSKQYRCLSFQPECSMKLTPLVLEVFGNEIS
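Fluorescence polarization assay of small-molecule disruption of VDR binding to coregulator peptide SRC2-3. Compounds and controls pin-transferred, then read after 2 h incubation at ambient room temperature.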
Sfp inh = inhibitors of Bacillus subtilis Sfp phosphopantetheinyl transferase; 310,000 tested, 3.5% active; Biochemical Sfp PPTase activity, qHTS; Potency, µM, for the others: largest response in the series, negative = inhibition, actives largely listed as inhibitors; Q9F4F7;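 note: the enzyme is Sfp with the accession as filed and its product quenches rhodamine fluorescence; potency is the fitted concentration of half-maximal effect; 0% = enzyme reaction without inhibitor and -100% = no enzyme wells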
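After 15 min at room temperature with compound, 15 nM Sfp received 5 uM rhodamine-CoA plus 12.5 uM BHQ-2-ybbR (50 mM Hepes pH 7.6, 10 mM MgCl2). Rate came from the fluorescence difference over 30 min, ex 525/em 598 nm.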
CCT chaperon mod = cytosolic chaperonin activity modulation. 360,000 tested, 0.3% active. purified chaperonin ATPase assay, HTRF ADP detection, 30 min. activity change, % (no concentration beside the values), hits read low; in the data active = activity change below about -30%
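TRiC (40 or 20 nM final, by batch activity) in 30 mM Tris pH 7.4, 100 mM KCl, 5 mM MgCl2, 1 mM DTT was treated with compound at 76 uM single dose, then 10 uM ATP, 30 min at 37 °C. ADP was read by HTRF Transcreener.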
Starred values were filed as active, the others as inactive; ! = not confirmed by another sample; [ ] = dose if it differs, or a comment. Only some compounds are listed: those with a hit (about 10% of all), similar ones and a draw of the others. Unless noted, calls come from the whole dose curve; as a rule, active = well fitted curve in the direction sought with a large enough effect; inconclusive = small, poorly fitted or top-dose-only effect, or another doubt; inactive = no such curve, though single readings can be large; an effect the other way counts as inactive or inconclusive. Unless noted, % is set by controls: 0 for no effect and ±100 for the full control effect.

For CCCCN(C(=O)c1ccc([N+](=O)[O-])o1)c1c(N)n(CC(C)C)c(=O)[nH]c1=O the results were MmCpn inh 2%, G9a inh 28µM*, PLK1 PBD inh inconclusive, VDR inhibitor -10% and CCT chaperon mod 0.
`COc1ccc(N2C(=O)CCC(C(=O)c3ccccc3)=C2C)cc1` gave MmCpn inh -1%, G9a inh inconclusive, PLK1 PBD inh 0%, VDR inhibitor 25%, Sfp inh 5% and CCT chaperon mod 2.
`COc1ccc(C2/C(=C(/O)c3ccc(F)cc3)C(=O)C(=O)N2c2ccccn2)cc1OC` (stereo not drawn) gave MmCpn inh -5%, G9a inh -10%, PLK1 PBD inh 12µM*, VDR inhibitor inconclusive, Sfp inh 11% and CCT chaperon mod -4.
COc1ccc(NC(=O)C2COc3ccccc3C2)cc1Cl (stereo not drawn) was read as G9a inh -6%[59 µM] and VDR inhibitor 7%.
For O=C(CCl)c1ccc2c(c1)CCN2C(=O)C1CCCCC1 the results were MmCpn inh 0%, G9a inh -4%[59 µM], PLK1 PBD inh 0.75µM*, VDR inhibitor 45µM*, Sfp inh 4% and CCT chaperon mod 2.
Screening COc1ccc(NC(=O)COC(=O)Cc2cccs2)cc1Cl returned PLK1 PBD inh 4% and CCT chaperon mod 0.
CCOC(=O)c1c(NC(=O)CSc2nnc(N)s2)sc(C)c1-c1ccc(C)cc1 was read as MmCpn inh -2%, G9a inh 40µM*, PLK1 PBD inh -3%, VDR inhibitor 19%, Sfp inh 0% and CCT chaperon mod -7.
Screening COc1cc(OC)c(C2=NOC(C(=O)Nc3ccc4c(c3)OCO4)C2)cc1Cl (stereo not drawn) returned MmCpn inh 1%, G9a inh 40µM*, PLK1 PBD inh 2%, VDR inhibitor -9%, Sfp inh -27% and CCT chaperon mod 3.
For COc1ccc(-c2nsc(SCC(=O)NCC3CCCO3)n2)cc1 (stereo not drawn) the results were MmCpn inh 1%, G9a inh 7.9µM*, PLK1 PBD inh -11%, VDR inhibitor 1%, Sfp inh -1% and CCT chaperon mod -2.
COc1cccc(CNC(=O)C2CCC(CNS(=O)(=O)c3ccc(Br)s3)CC2)c1 (stereo not drawn) was read as G9a inh -4%[59 µM] and VDR inhibitor 22%.
For COC(=O)Nc1ccc(S(=O)(=O)N(CCO)CC(F)(F)C(F)F)cc1 the results were MmCpn inh 0%, G9a inh 24%[59 µM], PLK1 PBD inh -12%, VDR inhibitor 9%, Sfp inh 16% and CCT chaperon mod 0.
COc1ccc(C(O)(CCN2CCCCC2)C2CCCCC2)cc1 (stereo not drawn) was read as MmCpn inh 0%, G9a inh 50µM*, PLK1 PBD inh -24%, VDR inhibitor inconclusive, Sfp inh 5% and CCT chaperon mod 0.
Screening O=c1c(Cc2ccccc2)c(O)nc2n1CCS2 returned MmCpn inh -7%, G9a inh -3%, PLK1 PBD inh -4%, VDR inhibitor -8%, Sfp inh 10% and CCT chaperon mod -1.
`CCc1nnc(NC(=O)CSc2nc(-c3ccc(OC)cc3)ns2)s1` gave MmCpn inh -3%, G9a inh inconclusive, PLK1 PBD inh -4%, VDR inhibitor -7%, Sfp inh 5% and CCT chaperon mod -1.
For CCOC(=O)N1CCc2c(sc(N)c2C#N)C1 the results were MmCpn inh -1%, G9a inh 20µM*, PLK1 PBD inh 0%, VDR inhibitor inconclusive, Sfp inh 56µM* and CCT chaperon mod -1.
Screening O=C(/C=C1\SC(=O)NC1=O)Nc1ccc(C(=O)O)cc1 returned MmCpn inh 1%, PLK1 PBD inh -6%, VDR inhibitor 12%, Sfp inh -13% and CCT chaperon mod 0.
`Cn1c(=O)c2c(ncn2CCO)n(C)c1=O` gave MmCpn inh 3%[15.4 µM], G9a inh -8%[59 µM], PLK1 PBD inh -3%, VDR inhibitor -4%, Sfp inh 22% and CCT chaperon mod 0.
`COc1ccccc1-c1cc(C(F)(F)F)nc(S(=O)(=O)CCCC(=O)N2CCCCC2C)n1` (stereo not drawn) gave MmCpn inh 2%, G9a inh inconclusive, PLK1 PBD inh inconclusive, VDR inhibitor 32µM*, Sfp inh 4% and CCT chaperon mod -1.
COc1ccc(CNCCNC(=O)c2cccs2)c(OC)c1OC was read as MmCpn inh 3%, G9a inh 14µM*, PLK1 PBD inh -1%, VDR inhibitor -2%, Sfp inh -11% and CCT chaperon mod -1.
Cc1nc2ccc(NC(=S)NCCCO)cc2nc1C was read as MmCpn inh -26%, G9a inh 28µM*, PLK1 PBD inh -26%, VDR inhibitor -5%, Sfp inh 56µM* and CCT chaperon mod 2.
Screening CCOc1ccc2cc(C3CC(c4ccco4)=NN3S(C)(=O)=O)c(=O)[nH]c2c1 (stereo not drawn) returned MmCpn inh -1%, PLK1 PBD inh inconclusive, VDR inhibitor inconclusive, Sfp inh 22µM* and CCT chaperon mod 2.
For O=C(CSc1nnc(Nc2ccccc2)s1)Nc1ccc(S(=O)(=O)N2CCOCC2)cc1 the results were MmCpn inh -3%, G9a inh 8.9µM*, PLK1 PBD inh -9%, VDR inhibitor -1%, Sfp inh 20% and CCT chaperon mod -2.
CC(C)OCCCN(CC(O)c1ccccc1)CC(O)c1ccccc1 (stereo not drawn) was read as MmCpn inh 0%, G9a inh 7.9µM*, PLK1 PBD inh 1%, VDR inhibitor 14%, Sfp inh -4% and CCT chaperon mod 1.
O=C(NN1C(=O)/C(=C\c2cccnc2)SC1=S)C(c1ccccc1)c1ccccc1 was read as MmCpn inh 0%, G9a inh 32µM*, PLK1 PBD inh -27%, VDR inhibitor 1%, Sfp inh -7% and CCT chaperon mod -4.
Screening CCOC(=O)N1CCN(CC(=O)NC(=O)Nc2ccc3c(c2)OCCO3)CC1 returned MmCpn inh -2%, G9a inh 50µM*, PLK1 PBD inh -1%, VDR inhibitor -6% and CCT chaperon mod -2.
